# Data reported in PubChem BioAssay (EPA / NIEHS).
# Where “and” joins values, the source holds several entries; their conditions need not be identical. Equal entries are not always repeated. Inconclusive results are not listed. Where a structure was tested more than once in an assay, its records may differ in their call. Calls of active or inactive are those of the source. The calls were made as follows: active = hit-call score of the fitted dose curve at least 0.9, where 1 is the maximum; inconclusive = response in the unintended direction; inactive = score below 0.9.
# Biological target: rat Somatostatin Receptor (SST), Sstr1 (gene 25033) (UniProt P28646)
# Experiment: NVS_GPCR_rSST: NovaScreen (NVS) G Protein-Coupled Receptor Assay for rat Somatostatin Receptor (SST) (AID 2283314)
# Summary of the method: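 Rat forebrain membranes; radioligand displacement read by filter-based scintillation counting 1 h after dosing. Primary screen in duplicate at 25 uM. Actives (e.g., 30% inhibition) were rerun as concentration-response to 50 uM max and fitted against DMSO.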
# rat Somatostatin Receptor (SST), Sstr1 (gene 25033), sequence (P28646 whole entry, looked up): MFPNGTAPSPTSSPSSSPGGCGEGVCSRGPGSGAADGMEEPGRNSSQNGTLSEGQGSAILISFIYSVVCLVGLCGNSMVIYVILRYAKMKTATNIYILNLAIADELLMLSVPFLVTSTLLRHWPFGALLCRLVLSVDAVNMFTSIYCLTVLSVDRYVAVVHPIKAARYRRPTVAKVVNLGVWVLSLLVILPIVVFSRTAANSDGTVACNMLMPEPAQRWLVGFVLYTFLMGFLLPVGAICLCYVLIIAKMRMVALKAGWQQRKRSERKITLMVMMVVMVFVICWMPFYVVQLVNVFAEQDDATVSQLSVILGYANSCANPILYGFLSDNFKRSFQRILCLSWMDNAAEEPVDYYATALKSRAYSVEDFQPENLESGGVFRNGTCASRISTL
row,SMILES,AC50
1,C=C(C)C(=O)[O][Sn]([CH2]CCC)([CH2]CCC)[CH2]CCC,12.8 µM (active)
2,Cc1ccccc1N,10.8 µM (active)
3,CC(=O)[O][Hg][c]1ccccc1,5.92 µM (active)

# Biological target: rat Neonicotinoid receptor (NNR), Chrna7 (gene 25302) (UniProt Q05941)
# Experiment: NVS_LGIC_rNNR_BungSens: NovaScreen (NVS) Ligand-Gated Ion Channel Assay for rat Neonicotinoid receptor (NNR) (AID 2283315)
# Summary of the method: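 Radioligand displacement binding on rat cortical membranes, 2.5 h incubation, filtration and scintillation counting. Loss of specific binding fitted relative to DMSO.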
# rat Neonicotinoid receptor (NNR), Chrna7 (gene 25302), sequence (Q05941 whole entry, looked up): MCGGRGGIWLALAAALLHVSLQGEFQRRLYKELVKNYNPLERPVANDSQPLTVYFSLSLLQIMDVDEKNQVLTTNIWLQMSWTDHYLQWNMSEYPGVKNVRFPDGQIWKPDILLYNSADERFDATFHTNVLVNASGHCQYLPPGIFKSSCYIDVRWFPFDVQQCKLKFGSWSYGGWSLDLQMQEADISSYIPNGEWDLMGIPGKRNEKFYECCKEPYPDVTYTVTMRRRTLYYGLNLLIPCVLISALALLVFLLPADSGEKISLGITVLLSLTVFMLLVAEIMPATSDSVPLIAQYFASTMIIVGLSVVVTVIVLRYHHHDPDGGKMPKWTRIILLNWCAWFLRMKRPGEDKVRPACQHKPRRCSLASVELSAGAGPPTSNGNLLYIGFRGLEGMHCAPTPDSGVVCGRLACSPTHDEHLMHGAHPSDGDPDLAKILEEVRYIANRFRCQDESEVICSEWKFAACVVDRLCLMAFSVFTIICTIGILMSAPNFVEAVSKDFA
SMILES,outcome,AC50
C[C@@H]1C[C@@H]([C@H](O)CC2CC(=O)NC(=O)C2)C(=O)[C@@H](C)C1,inactive,
CCN1CCC2(CC1)COc1cc3c(cc12)N(C(=O)c1ccc(-c2ccc(-c4nnc(C)o4)cc2C)cc1)CC3,,21.2 µM (active)
COc1cc2c(cc1OC)[C@@]13CCN4CC5=CCO[C@H]6CC(=O)N2[C@H]1[C@H]6[C@H]5C[C@H]43,,25 µM (active)

# Biological target: rat Opioid Receptor, Non-selective Binding, Oprm1 (gene 25601) (UniProt P33535)
# Experiment: NVS_GPCR_rOpiate_NonSelective: NovaScreen (NVS) G Protein-Coupled Receptor Assay for rat Opioid Receptor, Non-selective Binding (AID 2283318)
# Summary of the method: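 Rat forebrain membranes, cell-free radioligand binding with filter-based scintillation counting, read 1.5 h after dosing. Primary screen in duplicate at 25 uM; actives retested in concentration series. Loss of signal versus DMSO baseline scored.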
# rat Opioid Receptor, Non-selective Binding, Oprm1 (gene 25601), sequence (P33535 whole entry, looked up): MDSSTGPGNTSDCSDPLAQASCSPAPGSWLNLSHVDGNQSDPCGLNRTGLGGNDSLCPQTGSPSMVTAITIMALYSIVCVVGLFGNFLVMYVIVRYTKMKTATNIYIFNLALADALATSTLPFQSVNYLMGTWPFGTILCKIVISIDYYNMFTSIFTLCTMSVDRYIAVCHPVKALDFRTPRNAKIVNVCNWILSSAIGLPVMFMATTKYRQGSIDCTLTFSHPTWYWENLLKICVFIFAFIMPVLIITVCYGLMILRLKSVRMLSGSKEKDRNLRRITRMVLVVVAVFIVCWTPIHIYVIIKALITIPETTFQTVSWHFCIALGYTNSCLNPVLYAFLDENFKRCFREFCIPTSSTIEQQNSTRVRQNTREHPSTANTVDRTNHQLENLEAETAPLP
SMILES,AC50,outcome
C=C(C)C(=O)[O][Sn]([CH2]CCC)([CH2]CCC)[CH2]CCC,4.13 µM (active),
CCN1CCC2(CC1)COc1cc3c(cc12)N(C(=O)c1ccc(-c2ccc(-c4nnc(C)o4)cc2C)cc1)CC3,,inactive
O=c1[nH]c(=O)[nH]c(=O)[nH]1,,inactive
CC(=O)[O][Hg][c]1ccccc1,31.9 µM (active),

# Test system: not listed separately
# Experiment: NVS_IC_rCaDHPRCh_L: NovaScreen (NVS) Ion Channel Assay for rat Calcium Channel, Type L, Dihydropyridine Site (CaDHPRCh_L) (AID 2283320)
# Summary of the method: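 Radioligand binding to dihydropyridine site on rat cortical membranes, filter-based scintillation counting, 1 h after dosing. Screened in duplicate at 25 uM; actives rerun in concentration-response up to 50 uM. Loss of signal versus DMSO baseline.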
SMILES,outcome,AC50
Oc1cccc2cccnc12,inactive,
C=C(C)C(=O)[O][Sn]([CH2]CCC)([CH2]CCC)[CH2]CCC,,12.3 µM (active)
CCN1CCC2(CC1)COc1cc3c(cc12)N(C(=O)c1ccc(-c2ccc(-c4nnc(C)o4)cc2C)cc1)CC3,,4.93 µM (active)
CC(=O)[O][Hg][c]1ccccc1,,40.5 µM (active)

# Biological target: Sodium channel protein type 1 subunit alpha (Rattus norvegicus) (UniProt P04774)
# Experiment: NVS_IC_rNaCh_site2: NovaScreen (NVS) Ion Channel Assay for rat Sodium Channel, Site 2 (NaCh) (AID 2283322);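 also: hit means loss of radioligand binding signal relative to DMSO so AC50 marks displacement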
# Summary of the method: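 Membranes: rat forebrain. Format: competitive radioligand displacement, filter separation, scintillation readout, 1 h exposure. Primary screen in duplicate at 25 uM; actives retested in concentration series.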
SMILES,AC50,outcome
NC(=S)Nc1ccccc1,0.569 µM (active),
CCCCCCCCC(=O)NCc1ccc(O)c(OC)c1,1.55 µM (active),
C=C(C)C(=O)[O][Sn]([CH2]CCC)([CH2]CCC)[CH2]CCC,25 µM (active),
CCN1CCC2(CC1)COc1cc3c(cc12)N(C(=O)c1ccc(-c2ccc(-c4nnc(C)o4)cc2C)cc1)CC3,3.44 µM (active),
CCSC(C)CC1CC(=O)C(C(CC)=NOC/C=C/Cl)=C(O)C1 (centres undefined),,inactive
N#CCc1ccc(Cl)cc1,,inactive
CC(C)(C)CC(C)(C)c1ccc(O)cc1,,inactive
CCNc1nc(NC(C)(C)C)nc(SC)n1,12.1 µM (active),
O=C(Cl)c1ccc(Cl)cc1,,inactive
CCC(=O)C(CC(C)N(C)C)(c1ccccc1)c1ccccc1 (centres undefined),1.97 µM (active),

# Biological target: human Peripheral-type Benzodiazepine Receptor (PBR), TSPO (gene 706) (UniProt P30536)
# Experiment: NVS_MP_hPBR: NovaScreen (NVS) Membrane Protein Assay for human Peripheral-type Benzodiazepine Receptor (PBR) (AID 2283331);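 also: hits reduce radioligand binding relative to DMSO baseline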
# Summary of the method: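 Scintillation counts of filter-bound radioligand served as read-out after 1 h chemical dosing of human colonic membrane preparations. Activity was scored as signal loss against DMSO; initial duplicates at 25 uM, confirmatory concentration series afterward.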
# human Peripheral-type Benzodiazepine Receptor (PBR), TSPO (gene 706), sequence (P30536 whole entry, looked up): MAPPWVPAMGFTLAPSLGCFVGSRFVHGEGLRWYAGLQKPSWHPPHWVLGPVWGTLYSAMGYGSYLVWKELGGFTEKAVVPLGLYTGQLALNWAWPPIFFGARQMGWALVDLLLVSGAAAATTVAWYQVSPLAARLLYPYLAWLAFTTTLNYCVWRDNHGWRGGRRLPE
SMILES,AC50,outcome
CCCCCCCCC(=O)NCc1ccc(O)c(OC)c1,4.12 µM (active),
Oc1ccc(-c2ccccc2)cc1,43.8 µM (active) and 13.8 µM (active),
CCN1CCC2(CC1)COc1cc3c(cc12)N(C(=O)c1ccc(-c2ccc(-c4nnc(C)o4)cc2C)cc1)CC3,2.37 µM (active),
CCOP(=S)(OCC)SCCS(=O)(=O)CC,30.7 µM (active),
CC(C)CCCCCCOC(=O)c1ccccc1C(=O)OCCCCCCC(C)C,,inactive

# Biological target: Voltage-gated inwardly rectifying potassium channel KCNH2 (Homo sapiens) (UniProt Q12809)
# Experiment: NVS_IC_hKhERGCh: NovaScreen (NVS) Ion Channel Assay for human Potassium Channel ERG (KhERGCh) (AID 2283333)
# Experimental: NVS_IC_hKhERGCh is a biochemical, single-readout assay that uses extracted gene-proteins from CHO in a cell-free assay. Measurements were taken 0.75 hour after chemical dosing in a 48-well plate.NVS_IC_hKhERGCh is one of one assay component(s) measured or calculated from the NVS_IC_hKhERGCh assay. It is designed to make measurements of radioligand binding, a form of binding reporter, as detected with scintillation counting signals by Filter-based radiodetection technology.Data from the assay component NVS_IC_hKhERGCh was analyzed into 1 assay endpoint. This assay endpoint, NVS_IC_hKhERGCh, was analyzed in the positive analysis fitting direction relative to DMSO as the negative control and baseline of activity. Using a type of binding reporter, loss-of-signal activity can be used to understand changes in the binding as they relate to the gene KCNH2. Furthermore, this assay endpoint can be referred to as a primary readout, because the performed assay has only produced 1 assay endpoint. To generalize the intended target to other relatable targets, this assay endpoint is annotated to the ion channel intended target family, where the subfamily is potassium channel.
# Binding assays used specific radioligands (tritiated, iodinated) with non-radioactive competitive displacement ligands in agonist or antagonist protocols (as indicated) and various reference compounds and inhibitors to titrate specific binding to receptors and transporters. Most enzyme assays (CYPs, kinases, phosphatases, proteases, HDACs) used recombinant protein and specific substrates (fluorescence mostly, some colorimetric and radioactive) and inhibitors, followed by a biochemical separation of substrate and product. All assays for the biochemical HTS were initially run in duplicate at a single concentration (10 uM for CYP450 assays and 25 uM for all others). […] Each assay was run with positive and negative controls, and concurrent controls on every plate. […]
# Voltage-gated inwardly rectifying potassium channel KCNH2 (Homo sapiens), sequence (Q12809 whole entry, looked up): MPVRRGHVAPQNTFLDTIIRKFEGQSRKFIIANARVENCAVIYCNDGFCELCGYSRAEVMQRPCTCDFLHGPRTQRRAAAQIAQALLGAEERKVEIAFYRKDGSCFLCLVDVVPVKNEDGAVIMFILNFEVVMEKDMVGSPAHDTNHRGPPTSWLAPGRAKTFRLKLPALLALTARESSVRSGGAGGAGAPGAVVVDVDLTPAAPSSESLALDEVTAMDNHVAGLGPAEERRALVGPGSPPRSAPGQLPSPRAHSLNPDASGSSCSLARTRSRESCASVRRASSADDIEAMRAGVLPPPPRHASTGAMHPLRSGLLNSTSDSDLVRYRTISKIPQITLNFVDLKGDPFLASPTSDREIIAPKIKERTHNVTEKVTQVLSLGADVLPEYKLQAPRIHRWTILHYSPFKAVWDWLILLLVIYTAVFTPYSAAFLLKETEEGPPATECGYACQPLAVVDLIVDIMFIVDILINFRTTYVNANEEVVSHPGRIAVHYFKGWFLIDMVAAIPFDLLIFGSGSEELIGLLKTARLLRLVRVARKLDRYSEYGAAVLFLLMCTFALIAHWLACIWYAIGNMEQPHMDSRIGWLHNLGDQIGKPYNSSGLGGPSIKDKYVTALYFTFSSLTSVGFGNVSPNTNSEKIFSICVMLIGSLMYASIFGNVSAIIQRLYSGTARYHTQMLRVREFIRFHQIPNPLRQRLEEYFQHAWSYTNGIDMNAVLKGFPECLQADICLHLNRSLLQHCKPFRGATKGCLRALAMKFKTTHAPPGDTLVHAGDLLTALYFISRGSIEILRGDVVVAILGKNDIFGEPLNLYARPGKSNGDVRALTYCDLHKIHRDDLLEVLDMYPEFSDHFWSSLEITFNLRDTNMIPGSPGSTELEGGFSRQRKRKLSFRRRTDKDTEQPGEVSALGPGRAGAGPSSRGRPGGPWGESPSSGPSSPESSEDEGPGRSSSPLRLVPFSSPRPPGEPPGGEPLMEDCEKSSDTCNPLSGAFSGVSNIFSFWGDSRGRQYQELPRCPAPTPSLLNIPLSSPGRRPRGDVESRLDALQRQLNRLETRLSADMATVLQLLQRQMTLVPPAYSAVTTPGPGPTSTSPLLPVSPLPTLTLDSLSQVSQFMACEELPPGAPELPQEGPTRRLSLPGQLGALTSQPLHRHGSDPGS
row,SMILES,outcome
1,O=C(O)C(Cl)(Cl)Cl,inactive
2,C=C(C)C(=O)[O][Sn]([CH2]CCC)([CH2]CCC)[CH2]CCC,inactive
3,CCN1CCC2(CC1)COc1cc3c(cc12)N(C(=O)c1ccc(-c2ccc(-c4nnc(C)o4)cc2C)cc1)CC3,inactive

# Biological target: rat Peripheral-type Benzodiazepine Receptor (PBR), Tspo (gene 24230) (UniProt P16257)
# Experiment: NVS_MP_rPBR: NovaScreen (NVS) Membrane Protein Assay for rat Peripheral-type Benzodiazepine Receptor (PBR) (AID 2283335)
# Summary of the method: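 Radioligand displacement, rat kidney membrane prep, 1 h exposure, filter-based scintillation read; DMSO baseline, loss-of-signal scored. Primary screen at 25 uM in duplicate, actives followed up in concentration series.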
# rat Peripheral-type Benzodiazepine Receptor (PBR), Tspo (gene 24230), sequence (P16257 whole entry, looked up): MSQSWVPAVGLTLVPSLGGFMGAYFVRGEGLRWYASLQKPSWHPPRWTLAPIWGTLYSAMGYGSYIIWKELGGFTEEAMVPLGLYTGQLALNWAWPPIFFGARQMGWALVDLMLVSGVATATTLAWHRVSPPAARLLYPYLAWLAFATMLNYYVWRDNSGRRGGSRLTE
SMILES,AC50,outcome
C[C@@H]1C[C@@H]([C@H](O)CC2CC(=O)NC(=O)C2)C(=O)[C@@H](C)C1,33.3 µM (active),inactive
CCCCCCCCC(=O)NCc1ccc(O)c(OC)c1,6.25 µM (active),
O=C1C2(Cl)C3(Cl)C4(Cl)C(Cl)(Cl)C5(Cl)C3(Cl)C1(Cl)C5(Cl)C24Cl (centres undefined),,inactive
CCN1CCC2(CC1)COc1cc3c(cc12)N(C(=O)c1ccc(-c2ccc(-c4nnc(C)o4)cc2C)cc1)CC3,6.5 µM (active),
CC(C)(C)CC(C)(C)c1ccc(O)cc1,,inactive
CCNc1nc(NC(C)(C)C)nc(SC)n1,,inactive
Cn1sc(Cl)cc1=O,,inactive

# Test system: not listed separately
# Experiment: NVS_IC_rCaBTZCHL: NovaScreen (NVS) Ion Channel Assay for Calcium Channel, Type L, Benzothiazepine Site (CaBTZCHL) (AID 2283337)
# Experimental: NVS_IC_rCaBTZCHL is a biochemical, single-readout assay that uses extracted gene-proteins from Rat cortical membranes in a tissue-based cell-free assay. Measurements were taken 1.5 hours after chemical dosing in a 48-well plate.NVS_IC_rCaBTZCHL is one of one assay component(s) measured or calculated from the NVS_IC_rCaBTZCHL assay. It is designed to make measurements of radioligand binding, a form of binding reporter, as detected with scintillation counting signals by Filter-based radiodetection technology.Data from the assay component NVS_IC_rCaBTZCHL was analyzed into 1 assay endpoint. This assay endpoint, NVS_IC_rCaBTZCHL, was analyzed in the positive analysis fitting direction relative to DMSO as the negative control and baseline of activity. Using a type of binding reporter, loss-of-signal activity can be used to understand changes in the binding as they relate to the gene Cacna1a. Furthermore, this assay endpoint can be referred to as a primary readout, because the performed assay has only produced 1 assay endpoint. To generalize the intended target to other relatable targets, this assay endpoint is annotated to the ion channel intended target family, where the subfamily is calcium channel.
# Binding assays used specific radioligands (tritiated, iodinated) with non-radioactive competitive displacement ligands in agonist or antagonist protocols (as indicated) and various reference compounds and inhibitors to titrate specific binding to receptors and transporters. Most enzyme assays (CYPs, kinases, phosphatases, proteases, HDACs) used recombinant protein and specific substrates (fluorescence mostly, some colorimetric and radioactive) and inhibitors, followed by a biochemical separation of substrate and product. All assays for the biochemical HTS were initially run in duplicate at a single concentration (10 uM for CYP450 assays and 25 uM for all others). […] Each assay was run with positive and negative controls, and concurrent controls on every plate. The follow-up (secondary) screen tested active chemical-pairs in concentration series, as well as a few additional assays not tested in the primary screen, some selected negative inactives, and several cases re-run in the concentration series for confirmatory purposes.
SMILES,AC50,outcome
C=C(C)C(=O)[O][Sn]([CH2]CCC)([CH2]CCC)[CH2]CCC,12.8 µM (active),
CCN1CCC2(CC1)COc1cc3c(cc12)N(C(=O)c1ccc(-c2ccc(-c4nnc(C)o4)cc2C)cc1)CC3,4.16 µM (active),
Cn1sc(Cl)cc1=O,,inactive
CCC(=O)C(CC(C)N(C)C)(c1ccccc1)c1ccccc1 (centres undefined),1.16 µM (active),
